# The supplement of paper PMC6555819
# Experiments:
# Experiment in all cases: PBM binding z-score (relative to random genomic background probes); higher = stronger binding; sequences stand for … in GC…GCGATTGACAGCGTAGAATGAAGG
# [1] = system: PPARg:RXRa DBDmut IVT, anti-RXR (DBD mutation: RXRa K156A/R161A, NR concentration 270 nM, RXRa partner concentration 90 nM)
# Procedure, shortened: (§1)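 Custom Agilent 4×180K protein-binding microarrays carried double-stranded probes, each with a 34-nt variable region. These regions held direct-repeat seeds, single-nucleotide variants, half-site ablations and random human genomic background sequences. Ligand-free nuclear receptor dimers were incubated on the arrays for 1 h, antibodies against each partner (one per run) detected binding, and scanned fluorescence was regression-normalized. Binding z-scores take the random background probes as reference.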
# [2] = system: PPARg:RXRa IVT, anti-PPARg (NR concentration 270 nM, RXRa partner concentration 90 nM)
# Procedure, shortened: as §1
# [3] = system: PPARg DBDmut:RXRa IVT, anti-PPARg (DBD mutation: PPARg1 K132A/R137A, NR concentration 270 nM, RXRa partner concentration 90 nM)
# Procedure, shortened: as §1
# [4] = system: PPARg DBDmut IVT, anti-PPARg (DBD mutation: PPARg1 K132A/R137A, NR concentration 270 nM)
# Procedure, shortened: as §1
# [5] = system: PPARg homodimer (NR concentration 180 nM)
# Procedure, shortened: as §1
# [6] = system: PXR:RXRa (NR concentration 270 nM, RXRa partner concentration 90 nM)
# Procedure, shortened: as §1
# [7] = system: PXR homodimer (NR concentration 270 nM)
# Procedure, shortened: as §1
# [8] = system: RARa:RXR (NR concentration 270 nM, RXRa partner concentration 90 nM)
# Procedure, shortened: as §1
# [9] = system: RARa homodimer (NR concentration 270 nM)
# Procedure, shortened: as §1
# [10] = system: RARb:RXRa (NR concentration 270 nM, RXRa partner concentration 90 nM)
# Procedure, shortened: as §1
Sequence,PBM binding z-score [1],PBM binding z-score [2],PBM binding z-score [3],PBM binding z-score [4],PBM binding z-score [5],PBM binding z-score [6],PBM binding z-score [7],PBM binding z-score [8],PBM binding z-score [9],PBM binding z-score [10]
CGAACTAGGTCAAGGAAAGTGAATCTCCGCACGC,7.89,8.29,1.18,0.515,1.22,0.813,-0.499,1.62,0.0155,3.9
ATTTCTAGGTAAAAGTTCAGTGAATCCCGAGGAT,4.32,5.47,1.89,3.02,2.19,2.38,2.31,2.04,1.29,2.81
TTTCCAAGGTGAAGGTCGTTGATCCCTCTGTAGA,1.63,3.3,-0.24,0.793,1.03,1.68,0.247,2.21,-0.347,2.29
TCATATAGGTAAGGGTGAAAGTCGAACGATATGA,2.65,2.84,1.53,1.28,1.03,0.664,0.181,1.14,0.462,1.13
GATACAGGGTCAGCTAGAGGCCAGAGCATGGAAA,1.04,2.15,0.0195,-0.294,1.76,2.88,-0.095,4.33,-0.0795,4.16
TCTTGTATATCAGCAGGTTAAGAAAGCTGGCCAA,2.07,0.6,0.115,0.41,0.718,0.584,0.0851,0.998,0.982,0.687
ATCTCTAGGTAACAGTTCAGTGAATCCCGAGGAT,3.65,3.42,1.56,1,0.452,0.487,0.757,0.576,0.915,1.01
ATCTCTAAGTAAGACTCAGTTCAGTGAAGAACGC,0.103,0.218,0.885,1.04,0.659,0.518,1.83,0.541,1.22,0.15
TATACAGGCTCAAAGGCCAGAGTACGAATGTCGA,-0.518,0.865,0.383,0.281,-0.146,-0.262,-0.323,-0.258,0.14,0.95
TCGAGTCGGTTACCAATGGGGCATTCAGCTTTCT,0.844,-0.0532,-0.399,-0.375,-0.537,-0.204,-0.793,-0.238,-0.811,0.0866
ATCTCTAGGTAAAGCTAGTTCAGTGAATGCAAAT,2.03,1.83,0.606,0.732,0.371,1.07,0.241,0.383,0.278,0.0194
AATACAGGGTCACTAGGCCAGACTAGGTACGAAT,4.01,5.9,3.19,1.09,1.28,3.06,0.374,3.87,0.731,4.3
CCTACTGGCCCACGAAAGGTCATTGATTCAGTGA,-0.126,0.861,-0.814,-1.14,3,5.2,1.92,5.64,2.79,3.94
TCATATAGGTAATACGGGTGAAAGTCGGCATCTA,3.97,3.5,0.9,0.874,0.552,0.662,0.363,1.01,1.49,0.495
TCGAGTAGGTTAGAGGCATTCAGAATGGCGTCGA,1.65,0.965,-0.829,-0.771,0.087,-0.51,-0.852,-0.767,-0.955,0.0217
ATCTCTAGGTAACCAAGTCCAGTGAATGCCGAAC,3.27,2.54,0.49,1.58,0.614,0.0528,0.209,0.268,0.592,0.379
TCTTGTAGATCAAAGATTAAGAAAGCCGAAGCCT,1.71,0.407,0.363,0.404,-0.224,0.137,-0.525,0.257,0.694,-0.16
CGTCAAAGTTCAACTAAGGTAACGTAGAGCACGC,0.564,2.32,0.885,0.785,3.17,5.54,3.81,4.57,1.67,5.24
CCTTTTAGTTGACCATAAGGGCAACCGAAGCTCG,0.494,1.26,0.935,0.61,1.45,0.87,0.536,0.957,1.78,1.86
TCTTGTAGATTAGCAGGTTAAGAAAGCTGGCCAA,1.76,0.791,-0.369,-0.0447,0.0886,0.329,0.0335,0.552,0.796,0.197
CGATCTAGGTCAAGGACAGTGAATCTCCGCACGC,7.91,8.16,4.56,2.13,2.28,0.815,0.057,2.01,0.269,3.87
CGTCAAAGTGCAACTAAGGTAACGTAAAGCACGC,0.000169,0.492,-0.123,-0.228,0.0705,1.55,0.00934,2.04,-0.027,2.07

Sequence,PBM binding z-score [1],PBM binding z-score [2],PBM binding z-score [3],PBM binding z-score [4],PBM binding z-score [5],PBM binding z-score [6],PBM binding z-score [7],PBM binding z-score [8],PBM binding z-score [9],PBM binding z-score [10]
CGAACTAGGTCATTGACAGGCCAGTGAATAGTAA,8.3,7.98,0.866,1.34,1.29,1.34,-0.173,2.06,-0.0851,3.64
CGACCTAGGTCAAGGACAGTGAATCTCCGCACGC,4.04,3.83,0.362,-0.346,2.36,1.6,-0.248,2.45,0.805,4.13
CCTAGCAGGCAAGGGTCACTCAAGCATTTCGCTT,0.337,0.835,-1.27,-1.7,1.35,2.99,-0.946,3.86,-0.178,3.31
TCGAGTAGGTTACAAATGGGGCATTCAGCTTTCT,3.56,3.01,0.207,-0.201,0.131,0.0276,-0.499,0.475,0.267,0.54
AGTCAAAGTTCACTTGGTAACGTAAGATTCAGCT,0.263,2.42,1.28,0.299,1.76,4.17,2.53,2.62,0.876,4.58
GCGACTGGGGCATCAGCGGGTTACCATAACTTAA,3.43,2.86,-0.728,-1.07,0.437,-0.0944,-0.517,0.346,-0.439,0.729
CGTCAAAGTTCATCTAAGGTAACGTAAAGCACGC,0.47,1.89,0.673,1.11,3.01,5.51,5.77,3.97,1.85,4.78
GATACAGGGTCAGCTAGAGCCCAGAGTATGGAAA,0.771,2.13,-0.422,-0.697,1.06,1.83,-0.197,2.74,-0.316,3.81
AATACAGGTTCACTAGGCCAGAGTAGGTACGAAT,1.36,2.73,1.46,0.869,0.811,1.47,0.559,1.64,0.374,1.78
ATCTCTAGGTAAAATTCAGTGAAAGATCGATAGA,1.48,1.53,0.966,1.25,1.04,-0.0781,0.481,-0.157,1.26,0.336
CCTACTGGGCCATCATGTCATTGATATCAACGTT,4.06,4.28,0.246,0.754,0.785,-0.129,0.119,0.097,-0.0554,0.332
TGAATGAGGTTATACGATCAGGGAACGTTGCAAA,0.677,1.61,0.964,0.564,0.291,0.89,-0.167,1.48,0.115,1.15
CCTACTGGGGCAAGGTTACCATAACGCACAGCCA,4.78,5.52,2.27,0.765,2.66,0.3,-0.0906,0.631,0.512,1.7
CGAACTAGGGCAAGGACAGTGAATCTCCGCACGC,7,6.14,0.631,-0.116,-0.153,-0.332,-0.43,-0.371,-0.534,1.59
TCATATAGGTAAACAGGTGAAAGCCCGTAAGTTA,4.79,4.53,1.26,0.658,0.824,0.744,0.0524,1.07,1.58,0.738
GCTAATTGGTCAGTAAAAGGTCACACACCGGTCG,1.17,3.09,0.371,1.23,3.29,4.83,1.25,5.26,2.18,4.66
CAGGCTAGGTCAGGGCCAGTATAGGAGGAACGTT,1.77,2.27,-0.979,-1.24,0.901,0.235,-0.157,0.946,0.278,3.6
TCTTGTAGACCAGCAGGTTAAGAAAGCTGGCCAA,1.63,0.1,-1.37,-0.977,-0.0673,0.0995,-0.534,0.371,-0.568,0.179
TGAATGAGGTTAAAGATCAGGGGACGTGGCGTCG,2.48,3.35,1.21,0.582,1.75,1.7,-0.086,3.31,0.0279,2.11
CCGACTGTGGCAAAGGTTACCATACTCAGTACGA,2.07,3.83,0.000701,-0.266,1.71,1.84,0.27,2.56,0.0109,1.9
TCTTGTAGATCAACATGAGGTTAAGAAAGATCGA,1.66,1.07,1.29,1.12,-0.107,1.22,-0.155,1.53,0.226,0.619
CCTACTGGGCCAAAAAGGTGATTGATGCCGATAA,2.58,2.98,-0.0281,-0.242,0.459,-0.0996,-0.324,-0.0994,-0.0492,0.271
